MLL AF4-AF9 inh: inhibitors of human MLL-AF4/AF9 interaction | inhibition, % at 10 µM | actives 0.47% (n = 350,000) | AlphaScreen, biotin-AF4 peptide binding to FLAG-AF9;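 active = every replicate reaching a set inhibition limit, whatever the replicate mean, cut at about 25% in these data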;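 note: 0% = plate neutral control median and 100% = total signal loss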
Target sequence (P42568 whole entry, looked up): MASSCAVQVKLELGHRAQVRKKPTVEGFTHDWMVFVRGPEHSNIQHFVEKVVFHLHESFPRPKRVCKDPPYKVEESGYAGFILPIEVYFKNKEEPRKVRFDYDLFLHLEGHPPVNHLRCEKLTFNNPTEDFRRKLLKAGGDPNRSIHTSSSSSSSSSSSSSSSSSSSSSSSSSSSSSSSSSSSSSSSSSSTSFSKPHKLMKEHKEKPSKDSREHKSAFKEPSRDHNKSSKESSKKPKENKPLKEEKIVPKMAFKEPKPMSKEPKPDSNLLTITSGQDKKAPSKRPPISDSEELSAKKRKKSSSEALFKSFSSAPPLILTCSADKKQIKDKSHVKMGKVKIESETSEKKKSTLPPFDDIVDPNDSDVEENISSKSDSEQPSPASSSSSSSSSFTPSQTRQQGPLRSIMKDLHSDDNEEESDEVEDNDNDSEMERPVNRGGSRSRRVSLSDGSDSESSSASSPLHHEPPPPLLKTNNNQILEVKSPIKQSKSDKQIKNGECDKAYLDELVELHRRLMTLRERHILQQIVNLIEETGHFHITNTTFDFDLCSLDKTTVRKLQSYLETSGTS
RAD52 anneal inh: RAD52 (human) annealing inhibition. P43351. recombinant RAD52 DNA annealing, FRET fluorescence. inhibition, % at 18.7 µM. actives 0.46% (n = 360,000);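 active = every replicate showing at least 50% inhibition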
NSD2 inh: inhibitors of human histone methyltransferase NSD2; O96028; NSD2 peptide methylation, AlphaScreen, 120 min; inhibition, % at 12.5 µM; actives 0.54% (n = 310,000); in the data active = inhibition above about 50%
rRNA inh HTS: selective bacterial rRNA inhibition in E. coli | E. coli WT GFP vs humanized-ribosome RFP mutants, fluorescence, 24 h; hits give low values; DMSO median 0, no signal -100 | GFP signal change (wild-type ribosome), % (no concentration beside the values) | actives 1.6% (n = 350,000);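 active = significant combined selectivity score with lowered wild-type GFP, culture density cut under 30%, mutant RFP and density less affected; inactive = any of these conditions unmet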
CASP6 VEID inh: blocks human caspase-6 cleavage activity | actives 0.53% (n = 350,000) | inhibition, % at 12.5 µM | AID 686996 | P55212 | purified caspase-6, Z-VEID-R110 cleavage fluorescence;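 active = mean inhibition across replicates at least about 35%, with every replicate also reaching that limit, limit read from the data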;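 note: 0% = median of neutral control wells and 100% = no fluorescence left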
Starred values were filed as active, the others as inactive; nt = no result shown; ! = not active in a repeat. Hits are enriched below; roughly 2.5% of the tested compounds scored in any of these assays.

SMILES | MLL AF4-AF9 inh | RAD52 anneal inh | NSD2 inh | rRNA inh HTS | CASP6 VEID inh
CCCNC(=O)c1ccc2nc(-c3ccccc3)c(-c3ccccc3)nc2c1 | nt | -10 | -2 | nt | 2
O=C(NCCN1CCOCC1)c1ccc(/C=C2\Sc3ccccc3N(Cc3ccccc3F)C2=O)cc1 | 7 | -14 | -2 | -16 | 0
Cc1ccc(S(=O)(=O)N2C[C@@H](O)COC[C@H]3O[C@@H](CC(=O)NCC4CCCCC4)CC[C@@H]32)cc1 | 11 | 53* | nt | -9 | 0
O=C(NCC[C@H]1CC[C@H](NC(=O)C2CCCC2)[C@@H](CO)O1)c1ccc(F)cc1 | 0 | 0 | nt | -2 | 2
Cc1cccc(S(=O)(=O)N2CCCCN3[C@@H](CO)[C@H](c4ccc(-c5ccccc5)cc4)[C@@H]3C2)c1 | -2 | 68* | nt | nt | 1
CC(C)[C@@H]1C/C=C\CCNC(=O)[C@H](C)CC(=O)N1 | nt | nt | nt | 0 | nt
COc1ccc(/C=C2\Sc3ccc(C(=O)NC4CC4)cc3N(C)C2=O)cc1OC | 14 | -14 | 2 | -21 | 1
OC(c1ccc(Cl)cc1)c1nccc2ccccc12 (centres undefined) | 0 | -5 | -3 | -22* | 5
COc1cc(CN2C[C@@H]3N[C@H](C2)C3c2ccc(-c3ccccc3C)cc2)cc(OC)c1 (some centres undefined) | 27*! | 64* | nt | -56 | 4
O=C(C1CCN(c2ccc(N3CCOCC3)nn2)CC1)N1CCc2ccccc2C1 | 8 | -8 | 4 | 8 | 56*
C[C@H]1CN([C@@H](C)CO)C(=O)c2cc(N(C)C)ccc2O[C@@H]1CN(C)Cc1ccc(Oc2ccccc2)cc1 | 40* | 10 | nt | -2 | 1
C[C@@H]1CCCCO[C@@H](CN(C)C(=O)Nc2ccccc2)[C@@H](C)CN([C@@H](C)CO)C(=O)c2cc(NC(=O)C3CCCCC3)ccc2O1 | 3 | 12 | nt | 6 | 1
CCCCC(NC(=O)COc1cc2c(c3oc(=O)cc(C)c13)CCC(C)(C)O2)C(=O)O (centres undefined) | -27 | -8 | -2 | -14 | -1
COc1ccc2c3c([nH]c2c1)[C@H](CO)NCC31CCN(C(=O)Nc2ccc(F)cc2F)CC1 | 15 | 76* | nt | 3 | nt
CN(C)CC(=O)N1CCCCN2[C@@H](CO)[C@H](c3ccc(/C=C/c4ccccc4)cc3)[C@@H]2C1 | -2 | 69* | nt | 0 | 0
COc1ccccc1-c1nnc(C2CCN(S(=O)(=O)c3ccccc3[N+](=O)[O-])CC2)o1 | -7 | -7 | 1 | -18* | 3
COc1ccc(-c2ccc(C3[C@H]4CNC[C@@H]3N4Cc3cc(OC)cc(OC)c3)cc2)cc1 (some centres undefined) | -2 | 42 | nt | 2 | 1
CO[C@H]1CN(C)C(=O)c2ccc(NC(=O)C3CC3)cc2OC[C@H](C)N(Cc2cc(F)ccc2F)C[C@@H]1C | -7 | 8 | nt | -1 | 2
COc1cccc(/C=N/NC(=O)c2cc(-c3cccn3C)n[nH]2)c1O | 11 | -22 | 3 | -36* | -9
CN1C(=O)c2cc(NC(=O)c3ccno3)ccc2OC[C@H]2O[C@@H](CC(=O)Nc3ccccc3)CC[C@@H]21 | -1 | 0 | nt | -2 | -4
O=C1CC(SC(=S)C2CCCC2=O)C(=O)N1 (centres undefined) | -13 | -46 | 34 | 13 | 49*
CN(C)c1ccc([C@@H]2[C@@H]([N+](=O)[O-])[C@H]3C=Cc4ccccc4N3[C@H]2C(=O)c2ccc(Cl)cc2)cc1 | 15 | -25 | 0 | -28* | 2
CC(C)NC(=O)Nc1ccc2c(c1)CC(=O)N([C@H](C)CO)C[C@@H](C)[C@H](CN(C)C(=O)Nc1ccccc1)O2 | 2 | 9 | nt | 6 | 1
CN1c2ccccc2Sc2cc(N)ccc21 | 12 | -16 | 6 | 0 | 54*
COc1ccc(CCn2c(O)cc3nn(-c4nc5ccccc5s4)c(=O)c-3c2C)cc1 | -1 | -14 | 3 | -18* | 0
Cc1ccc(-c2ccc([C@@H]3[C@@H](CO)N4CCCCN(S(=O)(=O)c5cccc(C)c5)C[C@H]34)cc2)cc1 | 0 | 53* | nt | nt | -2
COc1cccc(-c2ccc([C@@H]3[C@H](CO)N4CCCCN(C(=O)NC(C)C)C[C@@H]34)cc2)c1 | nt | -3 | nt | -1 | nt
COc1ccccc1C(=O)Nc1ccc2c(c1)nc1n2CCN(C2CCCCC2)C1 | 4 | -18 | 1 | -18* | -4
CC(=O)Nc1ccc2c(c1)C(=O)N(C)C[C@@H](C)[C@@H](CN(C)C)O2 | nt | nt | nt | 0 | nt

High-throughput results: PubChem, Broad Institute
